Laboratory results reported in ChEMBL document CHEMBL1961873, “Compounds: GSK PKIS; Assays: Nanosyn kinase panel” (2012).

Assays:
[1] = target: Protein kinase C gamma type (Homo sapiens) (UniProt P05129); conditions: at 1 µM;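 further: each value is an averaged percent inhibition of the enzyme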
[2] = target: T1, Protein kinase C iota type (Homo sapiens) (UniProt P41743); conditions: at 0.1 µM
T1 sequence (whole entry): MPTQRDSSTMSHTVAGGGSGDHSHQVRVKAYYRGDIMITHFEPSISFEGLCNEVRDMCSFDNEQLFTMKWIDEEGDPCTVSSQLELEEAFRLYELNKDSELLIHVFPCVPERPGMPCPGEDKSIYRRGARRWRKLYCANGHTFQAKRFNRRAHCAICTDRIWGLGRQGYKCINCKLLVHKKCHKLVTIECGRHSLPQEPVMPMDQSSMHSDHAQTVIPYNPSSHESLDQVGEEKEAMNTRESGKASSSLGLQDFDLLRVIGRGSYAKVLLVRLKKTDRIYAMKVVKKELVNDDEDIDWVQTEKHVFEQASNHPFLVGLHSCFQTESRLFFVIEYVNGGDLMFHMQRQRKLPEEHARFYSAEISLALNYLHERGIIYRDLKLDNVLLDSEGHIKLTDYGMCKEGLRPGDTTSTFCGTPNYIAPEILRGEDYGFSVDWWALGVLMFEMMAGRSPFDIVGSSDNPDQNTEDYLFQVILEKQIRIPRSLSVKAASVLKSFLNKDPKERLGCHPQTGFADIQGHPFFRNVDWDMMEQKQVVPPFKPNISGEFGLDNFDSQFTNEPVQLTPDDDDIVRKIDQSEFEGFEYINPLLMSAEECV

[3] = target: T1, Protein kinase C iota type (Homo sapiens); conditions: at 1 µM
[4] = target: Protein kinase C theta type (Homo sapiens) (UniProt Q04759); conditions: at 0.1 µM
Chain of Protein kinase C theta type (Homo sapiens) (Q04759 whole entry, looked up): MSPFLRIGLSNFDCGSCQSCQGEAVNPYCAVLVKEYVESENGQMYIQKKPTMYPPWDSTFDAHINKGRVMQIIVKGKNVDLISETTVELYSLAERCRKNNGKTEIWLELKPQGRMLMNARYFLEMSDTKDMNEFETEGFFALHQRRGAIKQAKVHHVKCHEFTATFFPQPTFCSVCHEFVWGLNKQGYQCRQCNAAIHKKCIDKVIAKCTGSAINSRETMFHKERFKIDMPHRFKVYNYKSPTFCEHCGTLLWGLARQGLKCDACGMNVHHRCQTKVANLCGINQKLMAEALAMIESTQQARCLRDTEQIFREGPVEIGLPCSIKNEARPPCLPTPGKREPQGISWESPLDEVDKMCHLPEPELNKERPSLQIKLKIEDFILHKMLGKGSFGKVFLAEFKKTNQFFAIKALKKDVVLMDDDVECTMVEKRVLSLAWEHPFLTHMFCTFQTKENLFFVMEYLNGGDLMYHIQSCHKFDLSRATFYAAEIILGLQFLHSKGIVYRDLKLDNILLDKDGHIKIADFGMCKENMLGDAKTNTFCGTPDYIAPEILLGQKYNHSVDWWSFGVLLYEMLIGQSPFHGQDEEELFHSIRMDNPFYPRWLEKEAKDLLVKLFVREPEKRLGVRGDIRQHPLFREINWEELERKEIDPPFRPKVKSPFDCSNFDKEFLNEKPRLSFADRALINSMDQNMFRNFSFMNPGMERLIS

[5] = target: Protein kinase C theta type (Homo sapiens) (UniProt Q04759); conditions: at 1 µM
[6] = target: Protein kinase C beta type (Homo sapiens) (UniProt P05771); conditions: at 0.1 µM
Chain of Protein kinase C beta type (Homo sapiens) (P05771 2-671 limits assumed): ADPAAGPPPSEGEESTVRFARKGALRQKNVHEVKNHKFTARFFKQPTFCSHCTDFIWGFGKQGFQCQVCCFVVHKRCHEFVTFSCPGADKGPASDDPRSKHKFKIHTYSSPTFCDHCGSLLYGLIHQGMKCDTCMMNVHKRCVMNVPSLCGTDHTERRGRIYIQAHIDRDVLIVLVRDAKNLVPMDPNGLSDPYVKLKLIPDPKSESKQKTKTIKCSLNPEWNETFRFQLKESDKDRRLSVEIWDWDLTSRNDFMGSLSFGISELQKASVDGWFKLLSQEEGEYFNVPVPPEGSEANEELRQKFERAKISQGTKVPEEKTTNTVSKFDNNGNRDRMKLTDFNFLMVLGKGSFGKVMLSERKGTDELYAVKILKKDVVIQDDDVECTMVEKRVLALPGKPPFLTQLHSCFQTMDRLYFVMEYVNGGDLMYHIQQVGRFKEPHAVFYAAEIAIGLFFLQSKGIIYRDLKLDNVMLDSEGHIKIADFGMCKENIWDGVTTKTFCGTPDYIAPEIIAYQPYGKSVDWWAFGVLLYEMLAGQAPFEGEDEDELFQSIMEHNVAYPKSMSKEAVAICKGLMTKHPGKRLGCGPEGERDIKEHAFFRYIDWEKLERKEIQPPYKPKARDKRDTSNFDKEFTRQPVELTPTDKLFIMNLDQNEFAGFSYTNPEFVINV

[7] = target: Protein kinase C beta type (Homo sapiens) (UniProt P05771); conditions: at 1 µM
[8] = target: T2, Serine/threonine-protein kinase D1 (Homo sapiens) (UniProt Q15139); conditions: at 0.1 µM
T2 sequence (whole entry): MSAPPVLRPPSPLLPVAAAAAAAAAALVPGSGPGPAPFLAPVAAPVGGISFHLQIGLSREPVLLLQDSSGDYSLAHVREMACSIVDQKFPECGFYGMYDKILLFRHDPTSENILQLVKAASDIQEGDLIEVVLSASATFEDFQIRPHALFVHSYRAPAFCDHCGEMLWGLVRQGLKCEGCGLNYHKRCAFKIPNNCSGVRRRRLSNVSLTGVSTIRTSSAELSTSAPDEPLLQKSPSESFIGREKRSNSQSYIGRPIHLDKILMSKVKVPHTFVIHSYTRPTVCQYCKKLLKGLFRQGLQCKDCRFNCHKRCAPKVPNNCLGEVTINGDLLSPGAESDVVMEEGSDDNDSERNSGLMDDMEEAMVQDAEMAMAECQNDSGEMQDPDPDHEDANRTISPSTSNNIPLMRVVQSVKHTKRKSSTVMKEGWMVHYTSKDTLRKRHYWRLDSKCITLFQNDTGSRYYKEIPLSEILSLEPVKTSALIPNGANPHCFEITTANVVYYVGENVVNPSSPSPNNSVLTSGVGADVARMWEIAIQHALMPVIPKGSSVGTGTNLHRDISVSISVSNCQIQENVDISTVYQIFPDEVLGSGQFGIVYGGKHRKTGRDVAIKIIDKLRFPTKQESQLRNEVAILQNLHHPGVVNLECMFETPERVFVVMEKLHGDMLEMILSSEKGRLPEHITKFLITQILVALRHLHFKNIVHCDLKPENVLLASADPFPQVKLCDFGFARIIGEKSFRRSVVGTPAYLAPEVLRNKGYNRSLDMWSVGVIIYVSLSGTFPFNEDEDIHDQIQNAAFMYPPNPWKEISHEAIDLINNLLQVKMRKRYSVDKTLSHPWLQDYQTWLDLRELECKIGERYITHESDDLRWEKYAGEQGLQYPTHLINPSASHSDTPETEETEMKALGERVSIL

[9] = target: T2, Serine/threonine-protein kinase D1 (Homo sapiens); conditions: at 1 µM
[10] = target: T3, Serine/threonine-protein kinase D2 (Homo sapiens) (UniProt Q9BZL6); conditions: at 0.1 µM
T3 sequence (whole entry): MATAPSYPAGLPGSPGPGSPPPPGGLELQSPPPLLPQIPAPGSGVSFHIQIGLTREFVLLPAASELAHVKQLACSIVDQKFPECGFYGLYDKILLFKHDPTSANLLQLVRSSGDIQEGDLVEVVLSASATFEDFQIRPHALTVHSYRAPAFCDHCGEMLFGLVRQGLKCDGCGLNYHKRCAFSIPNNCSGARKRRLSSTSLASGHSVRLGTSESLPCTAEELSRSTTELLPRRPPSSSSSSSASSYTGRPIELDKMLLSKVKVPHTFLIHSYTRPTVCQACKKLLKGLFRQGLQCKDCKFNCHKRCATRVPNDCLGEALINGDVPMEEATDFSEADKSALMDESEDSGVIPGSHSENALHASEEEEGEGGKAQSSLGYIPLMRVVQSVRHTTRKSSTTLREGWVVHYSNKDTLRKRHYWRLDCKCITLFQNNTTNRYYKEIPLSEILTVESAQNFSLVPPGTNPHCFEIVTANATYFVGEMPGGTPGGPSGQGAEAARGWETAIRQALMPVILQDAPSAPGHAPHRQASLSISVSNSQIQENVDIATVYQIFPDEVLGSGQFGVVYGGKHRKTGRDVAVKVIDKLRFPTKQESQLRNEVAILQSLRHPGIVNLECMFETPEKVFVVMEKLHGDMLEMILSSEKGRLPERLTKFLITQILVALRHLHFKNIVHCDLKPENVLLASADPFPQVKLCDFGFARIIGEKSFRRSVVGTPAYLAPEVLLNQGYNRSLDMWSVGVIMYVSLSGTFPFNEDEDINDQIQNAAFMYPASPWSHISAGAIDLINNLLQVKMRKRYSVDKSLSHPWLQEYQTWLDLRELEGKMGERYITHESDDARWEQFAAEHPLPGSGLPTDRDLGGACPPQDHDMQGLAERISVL

[11] = target: T3, Serine/threonine-protein kinase D2 (Homo sapiens); conditions: at 1 µM
[12] = target: T4, Serine/threonine-protein kinase D3 (Homo sapiens) (UniProt O94806); conditions: at 0.1 µM
T4 sequence (whole entry): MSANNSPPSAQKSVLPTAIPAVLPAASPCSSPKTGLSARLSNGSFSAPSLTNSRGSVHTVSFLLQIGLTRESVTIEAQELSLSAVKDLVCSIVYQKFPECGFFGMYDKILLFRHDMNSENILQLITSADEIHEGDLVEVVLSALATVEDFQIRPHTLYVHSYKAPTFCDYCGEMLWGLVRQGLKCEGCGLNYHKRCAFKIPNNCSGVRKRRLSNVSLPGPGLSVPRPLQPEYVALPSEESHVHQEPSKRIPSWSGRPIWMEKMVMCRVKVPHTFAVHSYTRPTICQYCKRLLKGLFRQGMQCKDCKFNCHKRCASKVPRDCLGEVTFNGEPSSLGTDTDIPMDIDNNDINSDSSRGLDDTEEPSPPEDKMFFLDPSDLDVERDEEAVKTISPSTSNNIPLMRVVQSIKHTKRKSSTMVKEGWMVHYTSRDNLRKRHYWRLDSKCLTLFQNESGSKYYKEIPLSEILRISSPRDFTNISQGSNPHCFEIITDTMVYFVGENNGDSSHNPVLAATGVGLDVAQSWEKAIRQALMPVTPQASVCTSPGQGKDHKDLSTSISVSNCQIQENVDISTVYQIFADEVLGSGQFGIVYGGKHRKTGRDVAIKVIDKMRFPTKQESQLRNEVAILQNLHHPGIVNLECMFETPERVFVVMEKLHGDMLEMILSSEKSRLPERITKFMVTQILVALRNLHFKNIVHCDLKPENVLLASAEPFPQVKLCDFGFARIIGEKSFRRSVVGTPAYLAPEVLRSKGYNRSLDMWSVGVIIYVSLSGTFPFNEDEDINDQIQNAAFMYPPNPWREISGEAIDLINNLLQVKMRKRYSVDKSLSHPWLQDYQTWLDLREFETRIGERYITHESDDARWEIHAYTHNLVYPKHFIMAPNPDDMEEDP

[13] = target: T4, Serine/threonine-protein kinase D3 (Homo sapiens); conditions: at 1 µM
[14] = target: T5, cGMP-dependent protein kinase 1 (Homo sapiens) (UniProt Q13976); conditions: at 0.1 µM
T5 sequence (whole entry): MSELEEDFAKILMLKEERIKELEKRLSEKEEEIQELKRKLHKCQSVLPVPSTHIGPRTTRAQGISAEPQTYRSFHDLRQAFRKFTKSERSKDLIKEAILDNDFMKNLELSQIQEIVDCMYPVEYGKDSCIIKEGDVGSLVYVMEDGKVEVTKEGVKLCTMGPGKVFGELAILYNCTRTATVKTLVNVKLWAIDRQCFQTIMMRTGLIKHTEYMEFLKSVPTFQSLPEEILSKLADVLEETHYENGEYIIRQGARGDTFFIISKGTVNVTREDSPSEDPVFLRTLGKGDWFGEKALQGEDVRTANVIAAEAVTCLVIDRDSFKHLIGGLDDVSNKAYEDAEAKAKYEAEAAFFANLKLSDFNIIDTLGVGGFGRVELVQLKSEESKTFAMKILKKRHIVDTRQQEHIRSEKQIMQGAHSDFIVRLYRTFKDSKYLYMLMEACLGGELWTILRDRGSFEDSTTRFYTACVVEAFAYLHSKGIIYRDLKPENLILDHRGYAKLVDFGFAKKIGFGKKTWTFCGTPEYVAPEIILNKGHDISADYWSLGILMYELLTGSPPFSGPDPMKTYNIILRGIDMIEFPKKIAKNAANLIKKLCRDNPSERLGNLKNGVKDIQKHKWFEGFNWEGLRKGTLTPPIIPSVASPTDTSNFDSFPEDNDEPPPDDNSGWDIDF

[15] = target: T5, cGMP-dependent protein kinase 1 (Homo sapiens); conditions: at 1 µM
[16] = target: T6, cGMP-dependent protein kinase 2 (Homo sapiens) (UniProt Q13237); conditions: at 0.1 µM
T6 sequence (whole entry): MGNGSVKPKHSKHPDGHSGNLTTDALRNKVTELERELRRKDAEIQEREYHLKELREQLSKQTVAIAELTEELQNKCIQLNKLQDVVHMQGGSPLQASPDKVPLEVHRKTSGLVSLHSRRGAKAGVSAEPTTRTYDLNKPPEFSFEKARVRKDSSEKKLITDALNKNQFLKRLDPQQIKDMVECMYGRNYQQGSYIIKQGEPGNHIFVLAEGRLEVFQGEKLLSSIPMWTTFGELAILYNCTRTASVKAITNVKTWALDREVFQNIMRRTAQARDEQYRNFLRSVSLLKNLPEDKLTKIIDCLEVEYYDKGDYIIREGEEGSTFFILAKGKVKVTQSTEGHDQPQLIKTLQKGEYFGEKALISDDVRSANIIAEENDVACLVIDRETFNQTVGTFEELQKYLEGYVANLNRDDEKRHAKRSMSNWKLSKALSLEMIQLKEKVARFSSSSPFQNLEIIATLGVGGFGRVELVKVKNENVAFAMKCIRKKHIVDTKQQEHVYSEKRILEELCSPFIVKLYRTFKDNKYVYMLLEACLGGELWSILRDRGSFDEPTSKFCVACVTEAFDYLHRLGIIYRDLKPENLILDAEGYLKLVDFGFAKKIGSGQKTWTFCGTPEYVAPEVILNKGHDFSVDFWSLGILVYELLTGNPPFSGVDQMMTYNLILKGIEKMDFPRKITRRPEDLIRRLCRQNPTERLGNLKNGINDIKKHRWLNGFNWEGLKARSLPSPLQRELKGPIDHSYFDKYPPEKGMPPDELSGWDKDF

[17] = target: T6, cGMP-dependent protein kinase 2 (Homo sapiens); conditions: at 1 µM
[18] = target: T7, cAMP-dependent protein kinase catalytic subunit PRKX (Homo sapiens) (UniProt P51817); conditions: at 0.1 µM
T7 sequence (whole entry): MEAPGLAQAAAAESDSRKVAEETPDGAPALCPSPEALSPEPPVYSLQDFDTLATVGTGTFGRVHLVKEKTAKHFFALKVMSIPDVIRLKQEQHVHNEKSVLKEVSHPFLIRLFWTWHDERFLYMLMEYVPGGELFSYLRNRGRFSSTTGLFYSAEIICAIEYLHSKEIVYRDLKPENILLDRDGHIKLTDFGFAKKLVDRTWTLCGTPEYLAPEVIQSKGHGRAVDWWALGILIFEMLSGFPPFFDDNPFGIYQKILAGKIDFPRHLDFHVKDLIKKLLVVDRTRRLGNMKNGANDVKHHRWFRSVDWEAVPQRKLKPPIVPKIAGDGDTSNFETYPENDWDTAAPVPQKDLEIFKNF

[19] = target: T7, cAMP-dependent protein kinase catalytic subunit PRKX (Homo sapiens); conditions: at 1 µM
[20] = target: Rho-associated protein kinase 1 (Homo sapiens) (UniProt Q13464); conditions: at 0.1 µM;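 further: values are mean percent inhibition of ROCK1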
Chain of Rho-associated protein kinase 1 (Homo sapiens) (Q13464 2-1354 limits assumed): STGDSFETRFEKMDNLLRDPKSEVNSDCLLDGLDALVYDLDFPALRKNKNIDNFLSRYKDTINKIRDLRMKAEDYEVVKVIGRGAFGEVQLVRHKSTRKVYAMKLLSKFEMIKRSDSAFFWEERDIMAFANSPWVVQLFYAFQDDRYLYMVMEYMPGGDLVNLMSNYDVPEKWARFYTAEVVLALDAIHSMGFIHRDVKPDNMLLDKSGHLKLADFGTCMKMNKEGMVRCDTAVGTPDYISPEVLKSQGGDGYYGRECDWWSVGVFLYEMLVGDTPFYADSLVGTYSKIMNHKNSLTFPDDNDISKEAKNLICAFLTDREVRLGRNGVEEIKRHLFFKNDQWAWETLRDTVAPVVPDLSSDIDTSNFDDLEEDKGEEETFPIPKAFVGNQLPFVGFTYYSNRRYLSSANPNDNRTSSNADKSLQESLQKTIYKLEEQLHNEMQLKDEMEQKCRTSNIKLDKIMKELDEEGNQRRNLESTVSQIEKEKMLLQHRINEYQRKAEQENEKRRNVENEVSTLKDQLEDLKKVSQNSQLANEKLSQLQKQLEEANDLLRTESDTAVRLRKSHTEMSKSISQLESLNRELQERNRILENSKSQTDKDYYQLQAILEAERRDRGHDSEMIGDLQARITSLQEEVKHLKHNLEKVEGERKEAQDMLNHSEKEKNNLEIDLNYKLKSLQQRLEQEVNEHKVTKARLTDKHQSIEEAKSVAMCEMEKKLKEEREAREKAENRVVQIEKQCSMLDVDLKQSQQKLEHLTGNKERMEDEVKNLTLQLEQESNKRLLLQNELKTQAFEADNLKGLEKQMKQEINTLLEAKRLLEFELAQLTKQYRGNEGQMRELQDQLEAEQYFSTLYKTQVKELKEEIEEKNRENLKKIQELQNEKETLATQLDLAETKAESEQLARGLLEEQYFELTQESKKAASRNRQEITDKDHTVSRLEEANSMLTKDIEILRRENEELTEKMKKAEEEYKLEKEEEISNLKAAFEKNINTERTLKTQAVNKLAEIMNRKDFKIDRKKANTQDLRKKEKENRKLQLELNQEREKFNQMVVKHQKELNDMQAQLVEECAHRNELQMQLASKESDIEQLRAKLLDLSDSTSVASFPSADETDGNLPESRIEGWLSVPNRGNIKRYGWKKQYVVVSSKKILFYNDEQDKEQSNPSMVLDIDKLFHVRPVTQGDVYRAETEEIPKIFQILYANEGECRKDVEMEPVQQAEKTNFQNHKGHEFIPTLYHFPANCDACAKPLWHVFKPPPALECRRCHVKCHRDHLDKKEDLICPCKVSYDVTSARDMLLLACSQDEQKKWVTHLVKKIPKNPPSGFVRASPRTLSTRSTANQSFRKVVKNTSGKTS

SMILES	inhibition [1] [%]	inhibition [2] [%]	inhibition [3] [%]	inhibition [4] [%]	inhibition [5] [%]	inhibition [6] [%]	inhibition [7] [%]	inhibition [8] [%]	inhibition [9] [%]	inhibition [10] [%]	inhibition [11] [%]	inhibition [12] [%]	inhibition [13] [%]	inhibition [14] [%]	inhibition [15] [%]	inhibition [16] [%]	inhibition [17] [%]	inhibition [18] [%]	inhibition [19] [%]	inhibition [20] [%]
COc1cc(Nc2ncc3c(C)nc(-c4cccc(Oc5ccccc5)c4)n3n2)cc(OC)c1OC	2.12	0.93	1.81	0.31	-0.72	0.53	0.55	1.42	2.93	1.26	3	1.74	3.77	1.98	2.3	1.18	2.71	1.26	-0.03	1.05
Fc1ccc(-c2nc3n(c2-c2ccncc2)CCS3)cc1	0.85	2.39	2.4	1.87	1.91	1.53	4.27	0.84	4.16	2.09	3.85	1.34	3.94	3.66	4.28	2.32	3.35	1.54	1.87	1.14
